The subject of experiment [1] is Aerobactin synthetase IucA (Klebsiella pneumoniae). Briefly: IucA aerobactin synthetase inhibitors, biochemical, Tocris library, absorbance (AID 1345561).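 Note: 100% = enzyme without compound and 0% = no enzyme.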 As to conditions: purified IucA enzyme assay, absorbance (OD) read-out; stronger effect = lower value;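 tested at 8 µM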.
The nature of experiment [2]: sensitizers of A549 cells to miR-34 induction, primary screen, imaging, A549 dox-inducible miR-34, nuclei and caspase counts (AID 1347080;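 active = compounds whose cell count with miR-34 switched on is under 0.7 times the count with it off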). As to conditions: A549 miR-34 inducible, Hoechst nuclei count, 48 h.
Experiment [3] is described as follows: viability rescue of complex I mutant cybrids, primary screen, cell-based, galactose medium, ATP luminescence (AID 1645843;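 active = z-score of at least 1.8 in each of two replicates, scored against plate mean and spread of sample wells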;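 note: positive z means more ATP and so rescue of galactose-driven cybrid death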). The note with it: complex I mutant cybrid cells, 72 h, stronger effect = higher value.
The nature of experiment [4]: survival rescue of mitochondrial mutant cells in low glucose, primary screen, MELAS cybrids, Rieske KO mouse fibroblasts, CellTiter-Glo (AID 1508586;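 active = mean z-score across replicates of 1.96 or higher in either the MELAS or the Rieske mutant cell line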;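 note: z relative to plate mean and SD of compound and empty wells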).
Experiment [5] has as its system Hepatitis C virus NS3 helicase. Briefly: HCV NS3 helicase inhibitors, primary screen, biochemical, fluorescence polarization, LOPAC1280 library (AID 687035; in the data active = inhibition above about 37%). The note with it: Purified HCV NS3 helicase, Cy5-dT15 ssDNA binding fluorescence polarization; stronger effect = higher value; concentration not given here.
Experiment [6] in a line: Cy5 fluorescence quenching or enhancement artefacts, artefact control for HCV NS3 helicase inhibitor project, biochemical, LOPAC1280 (AID 687037). The note with it: Cy5-DNA-NS3h complex fluorescence interference counterscreen. (Counterscreens check selectivity or assay interference.)
Experiment [7] is described as follows: circadian clock period modulators, cell-based, LOPAC library, luminescence reporter (AID 2774).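 Note: values are relative to mean of DMSO wells on each plate.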 As to conditions: circadian reporter cells, at 7 µM, actives lie on both sides.
Setting [8] is: stronger effect = lower value, cell number ratio, induced over uninduced.
Setting [9] is: measured here: relative caspase fold change +Dox/-Dox.
Setting [10] is: measured here: total cells with miR-34 induction, stronger effect = lower value.
The mark [11] stands for this setting: measured here: total cells without miR-34 induction.

Several values for one entry are separate records, joined by “and”; a condition that tells them apart may be missing. Equal entries are not always repeated. Activity calls are given as the source filed them. Unless noted, the rule behind the calls is not given here.

One may read the remaining activity as the signal under treatment as a percentage of the control signal. As usually defined, the inhibition is the relative decrease from the control value, in per cent.

`CCCCCOc1c(OC)ccc2cc(C(=O)NCc3ccc4c(c3)OCO4)c(=O)[nH]c12`: the remaining activity in experiment [1] was 107% (inactive). For the same compound, the fold change was 1.04 (inactive) in experiment [2] (setting [8]) and 1.43 in experiment [2] (setting [9]). In addition, the cell count in experiment [2] (setting [10]) is 5450; in experiment [2] (setting [11]) it was 5260. The z-score in experiment [3] is 0.125 (inactive).

For `Cn1c2c(c3ccccc31)CCNCC2`, the remaining activity in experiment [1] is 98.4% (inactive). Further, the figures for the fold change in experiment [2] (setting [8]) and in experiment [2] (setting [9]) were 0.896 (inactive) and 1.23, respectively. Besides, the figures for the cell count in experiment [2] (setting [10]) and in experiment [2] (setting [11]) were 8130 and 9070, respectively. In addition, in experiment [3], the z-score is -0.23 (inactive).

Turning to `Fc1ccc(C(OCCN2CCN(C/C=C/c3ccccc3)CC2)c2ccc(F)cc2)cc1`, in experiment [1], the remaining activity is 116% (inactive). The fold change in experiment [2] (setting [8]) is 0.843 (inactive); in experiment [2] (setting [9]), 1.03. Also, the cell count in experiment [2] (setting [10]) worked out at 2280; in experiment [2] (setting [11]), 2710. In addition, the z-score in experiment [3] is -1.23 (inactive).

Take `Cc1cccc(C(C)c2cnc[nH]2)c1C` (stereo not given): the remaining activity in experiment [1] was 123% (inactive). For the same compound, the z-score in experiment [4] (MELAS cybrid survival, CellTiter-Glo 48 h, stronger effect = higher value) was 0.00954 (inactive) and -0.104 (inactive) and -0.218 (inactive); in experiment [4] (Rieske KO mouse fibroblast survival, CellTiter-Glo 72 h), 0.0551 and -0.0823 and -0.0306; in experiment [3], -0.255 (inactive).

For the compound `C[C@H](N)Cc1cnc[nH]1`, the remaining activity in experiment [1] was 92.3% (inactive). Besides, the fold change in experiment [2] (setting [8]) was 0.997 (inactive); in experiment [2] (setting [9]), 1.13. Further, the cell count is 9180 in experiment [2] (setting [10]) and 9200 in experiment [2] (setting [11]). In addition, in experiment [3], the z-score was 0.12 (inactive).

With `CN(C(=O)Cc1ccccc1)C(CN1CCCC1)c1ccccc1` (stereo not given), in experiment [1], the remaining activity is 116% (inactive). Further, the fold change was 0.952 (inactive) in experiment [2] (setting [8]) and 0.864 in experiment [2] (setting [9]). The cell count in experiment [2] (setting [10]) was 8670; in experiment [2] (setting [11]) it was 9110. In addition, the z-score in experiment [3] is 0.03 (inactive).

Regarding `CCCN(C/C=C/I)C1CCc2ccc(O)cc2C1` (stereo not given), in experiment [1], the remaining activity is 102% (inactive). The fold change is 0.904 (inactive) in experiment [2] (setting [8]) and 0.638 in experiment [2] (setting [9]). For the same compound, the results for the cell count in experiment [2] (setting [10]) and in experiment [2] (setting [11]) were 8360 and 9250, respectively. In addition, the z-score in experiment [3] is -0.23 (inactive).

As for `CC[N+](CC)(CCCNC1=CC(=O)C(NCCC[N+](CC)(CC)Cc2ccccc2)=CC1=O)Cc1ccccc1`, the remaining activity in experiment [1] was 81.3% (inactive). Further, the results for the fold change in experiment [2] (setting [8]) and in experiment [2] (setting [9]) were 0.951 (inactive) and 0.768, respectively. Besides, the cell count was found to be 8950 in experiment [2] (setting [10]) and 9410 in experiment [2] (setting [11]). Further, the z-score in experiment [3] is -0.46 (inactive).

For `Cn1cc(C(=O)C(=O)N[C@H]2CN3CCC2CC3)c2ccccc21`, the remaining activity in experiment [1] is 92.5% (inactive). Moreover, the fold change in experiment [2] (setting [8]) is 0.891 (inactive); in experiment [2] (setting [9]), 1.06. The values for the cell count in experiment [2] (setting [10]) and in experiment [2] (setting [11]) were 8410 and 9440, respectively. Further, the z-score in experiment [3] was 0.935 (inactive).

Consider `COc1ccc2c(c1)c(CCN1CCOCC1)c(C)n2C(=O)c1cccc(Cl)c1Cl`, for which the inhibition in experiment [5] was -1% (inactive). Further, the fluorescence ratio (interference) in experiment [6] was 1.1 (inactive). Besides, in experiment [1], the remaining activity is 101% (inactive). Moreover, the fold change is 0.915 (inactive) in experiment [2] (setting [8]) and 1.25 in experiment [2] (setting [9]). In addition, the figures for the cell count in experiment [2] (setting [10]) and in experiment [2] (setting [11]) were 6500 and 7100, respectively. Also, the z-score in experiment [3] was -0.005 (inactive).

Consider `NCC(CS(=O)(=O)O)c1ccc(Cl)cc1` (stereo not given), for which the remaining activity in experiment [1] was 108% (inactive). Also, the fold change in experiment [2] (setting [8]) is 0.961 (inactive); in experiment [2] (setting [9]) it was 1.04. Moreover, the cell count in experiment [2] (setting [10]) worked out at 9200; in experiment [2] (setting [11]), 9570. Moreover, the z-score in experiment [3] was 0.475 (inactive).

For `S=C=Nc1cccc(C2(N3CCCCC3)CCCCC2)c1`, the period change in experiment [7] is 0.05 h (inactive). For the same compound, the remaining activity in experiment [1] was 122% (inactive). The fold change was 0.942 (inactive) in experiment [2] (setting [8]) and 0.732 in experiment [2] (setting [9]). The cell count in experiment [2] (setting [10]) amounted to 9100; in experiment [2] (setting [11]), 9670. For the same compound, the z-score in experiment [3] is 0.62 (inactive).

On to `CN(C)c1ccc(/C=C2\CCCN=C2c2cccnc2)cc1`, for which the remaining activity in experiment [1] was 94.5% (inactive). Besides, the fold change in experiment [2] (setting [8]) was 0.947 (inactive); in experiment [2] (setting [9]), 1.33. The cell count in experiment [2] (setting [10]) was determined as 8030; in experiment [2] (setting [11]), 8480. The z-score in experiment [3] is -0.4 (inactive).

On to `CN1C2CCC1CC(OC(c1ccc(F)cc1)c1ccc(F)cc1)C2` (stereo not given), for which the remaining activity in experiment [1] was 99.4% (inactive). The fold change in experiment [2] (setting [8]) is 1.03 (inactive); in experiment [2] (setting [9]) it was 1.19. Also, the cell count is 7710 in experiment [2] (setting [10]) and 7460 in experiment [2] (setting [11]). In addition, the z-score in experiment [3] was -0.46 (inactive).

The record behind these values is PubChem BioAssay.
